Laboratory results from PubChem BioAssay (Tox21).
Inconclusive results are not listed. Active and inactive are the calls of the source. Unless noted, calls come from the whole dose curve; as a rule, active = well fitted curve in the direction sought with a large enough effect in the repeat runs; inconclusive = weak or mixed curves; inactive = no such curve, though single readings can be large; an effect the other way counts as inactive or inconclusive.

Legend:
[1] = biological target: Retinoic acid receptor RXR-alpha (Homo sapiens) (UniProt P19793); assay: qHTS assay to identify small molecule agonists of the RXR signaling pathway (AID 1159527; calls by dose curve; note: nearly all actives have a fitted effect of over 35% in size)
Chain of Retinoic acid receptor RXR-alpha (Homo sapiens) (P19793 whole entry, looked up): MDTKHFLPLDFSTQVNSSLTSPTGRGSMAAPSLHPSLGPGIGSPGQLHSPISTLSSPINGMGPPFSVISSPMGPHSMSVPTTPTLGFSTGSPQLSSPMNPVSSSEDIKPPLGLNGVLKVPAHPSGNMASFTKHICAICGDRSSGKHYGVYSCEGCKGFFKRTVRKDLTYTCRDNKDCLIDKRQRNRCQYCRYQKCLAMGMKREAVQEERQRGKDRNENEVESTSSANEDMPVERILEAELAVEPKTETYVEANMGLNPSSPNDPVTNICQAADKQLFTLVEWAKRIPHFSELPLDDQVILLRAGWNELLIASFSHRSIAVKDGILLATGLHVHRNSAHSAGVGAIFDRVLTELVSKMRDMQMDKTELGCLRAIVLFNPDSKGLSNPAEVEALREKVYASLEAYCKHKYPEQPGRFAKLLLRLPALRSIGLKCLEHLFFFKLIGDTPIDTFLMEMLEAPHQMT
Outline: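 Read-out: beta-lactamase FRET ratio (405 nm excitation, 460 and 530 nm emission) after 2 hr substrate loading at room temperature. Cells were RXR-alpha-UAS-bla HEK 293T treated with compounds for 16 hr in 2% charcoal-stripped FBS medium.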

[2] = qHTS assay to identify small molecule agonists of the RXR signaling pathway - cell viability counter screen (AID 1159529); note: series mostly up to about 77 µM; nearly all actives have a fitted effect of over 50% in size
Outline: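 HEK 293T RXRa-bla cells, 2% CS-FBS; 5 h settle; cpd 16 h 37 C, 5% CO2; CellTiter-Glo 30 min RT, luminescence. Tetraoctyl ammonium bromide as positive control.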

[3] = qHTS assay to identify small molecule antagonists of the retinoid acid receptor (RAR) signaling pathway - cell viability counter screen (AID 1159551); note: nearly all actives have a fitted effect of over 35% in size
Outline: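 Seed C3RL4 cells; next day add compound, then retinol to 1 uM final; incubate 6 h at 37 C; add CellTiter-Glo; read luminescence after 30 min at RT.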

[4] = qHTS assay to identify small molecule agonists of the retinoic acid receptor (RAR) signaling pathway (AID 1159553)
Outline: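 Activation of retinol signaling was monitored via a RARE luciferase reporter in C3RL4 cells. After 6 hr compound treatment at 37 C, detection reagent was added for 30 min at room temperature before luminescence reading.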

[5] = qHTS assay to identify small molecule antagonists of the estrogen related receptor (ERR) signaling pathway from Tox21 library - cell viability counter screen (AID 1224834); note: nearly all actives have a fitted effect of over 30% in size
Outline: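 CellTiter-Fluor fluorescence measured; ERR cells; 17.5 h compound incubation at 37 C; 30 min reagent step.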

[6] = biological target: Luciferin 4-monooxygenase (Photinus pyralis) (UniProt P08659); assay: qHTS assay to identify small molecule inhibitors of firefly luciferase (AID 1224835); note: series mostly up to about 120 µM; nearly all actives have a fitted effect of over 25% in size
Chain of Luciferin 4-monooxygenase (Photinus pyralis) (P08659 whole entry, looked up): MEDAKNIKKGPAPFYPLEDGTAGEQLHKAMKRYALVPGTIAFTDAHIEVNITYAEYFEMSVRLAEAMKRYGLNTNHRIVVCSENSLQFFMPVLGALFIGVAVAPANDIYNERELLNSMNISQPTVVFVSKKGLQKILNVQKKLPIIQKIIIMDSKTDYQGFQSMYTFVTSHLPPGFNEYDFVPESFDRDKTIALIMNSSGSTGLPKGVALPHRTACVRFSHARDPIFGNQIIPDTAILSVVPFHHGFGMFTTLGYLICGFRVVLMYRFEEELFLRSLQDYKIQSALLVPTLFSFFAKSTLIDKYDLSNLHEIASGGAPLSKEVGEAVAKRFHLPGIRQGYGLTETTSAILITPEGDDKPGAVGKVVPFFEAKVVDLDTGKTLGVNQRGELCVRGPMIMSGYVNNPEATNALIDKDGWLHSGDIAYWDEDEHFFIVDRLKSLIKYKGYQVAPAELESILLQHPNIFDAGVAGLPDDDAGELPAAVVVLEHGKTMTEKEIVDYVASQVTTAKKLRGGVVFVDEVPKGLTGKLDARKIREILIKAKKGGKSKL
Outline: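 Quantitative HTS format; KM concentrations of both substrates. Purified P. pyralis FLuc activity quantified from luminescence images.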

[7] = qHTS assay to identify small molecule agonists of the constitutive androstane receptor (CAR) signaling pathway - cell viability counter screen (AID 1224836); note: series mostly up to about 92 µM; nearly all actives have a fitted effect of over 45% in size
Outline: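 HepG2-CYP2B6-hCAR, 2500 cells/well, 4 h pre-incubation; cpd 15 conc + PK11195 0.75 uM final; 23 h, 37 C/5% CO2; CellTiter-Fluor, fluorescence.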

[8] = biological target: Nuclear receptor subfamily 1 group I member 3 (Homo sapiens) (UniProt Q14994); assay: qHTS assay to identify small molecule antagonists of the constitutive androstane receptor (CAR) signaling pathway (AID 1224838);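 note: HepG2 cells stably expressing hCAR with CYP2B6 luciferase reporter stimulated by CITCO; nearly all actives have a fitted effect of over 40% in size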
Chain of Nuclear receptor subfamily 1 group I member 3 (Homo sapiens) (Q14994 whole entry, looked up): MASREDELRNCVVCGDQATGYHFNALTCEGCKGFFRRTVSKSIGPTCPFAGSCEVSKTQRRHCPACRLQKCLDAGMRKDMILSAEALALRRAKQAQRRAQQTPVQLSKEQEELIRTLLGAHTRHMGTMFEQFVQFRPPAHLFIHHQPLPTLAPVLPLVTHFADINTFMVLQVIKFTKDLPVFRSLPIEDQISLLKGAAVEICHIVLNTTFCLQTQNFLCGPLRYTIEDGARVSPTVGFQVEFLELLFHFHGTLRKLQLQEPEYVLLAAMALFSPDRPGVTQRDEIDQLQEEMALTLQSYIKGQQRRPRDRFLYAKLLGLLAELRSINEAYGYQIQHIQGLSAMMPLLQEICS
Outline: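 Reporter luminescence was quantified after 24 h exposure of hCAR/CYP2B6-2.2kb double-stable HepG2 cells to compounds at 15 concentrations in the presence of 50 nM CITCO final.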

[9] = biological target: Nuclear receptor subfamily 1 group I member 3 (Homo sapiens) (UniProt Q14994); assay: qHTS assay to identify small molecule agonists of the constitutive androstane receptor (CAR) signaling pathway (AID 1224839);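 note: HepG2 cells stably carrying human CAR and a CYP2B6 luciferase reporter; series mostly up to about 92 µM; nearly all actives have a fitted effect of over 15% in size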
Outline: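 HepG2-CYP2B6-hCAR cells, 2500/well, 4 h pre-incubation; compounds 15 conc.; PK11195 0.75 uM final; 24 h, 37 C/5% CO2; ONE-Glo luciferase read.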

[10] = qHTS assay to identify small molecule antagonists of the estrogen related receptor signaling pathway with the pleiotropic PPARgamma coactivator (PGC) from Tox21 10K library - cell viability counter screen (AID 1224840; active = well fitted cell-killing curve with a large enough effect in the repeat runs, not every such curve was filed as active; note: nearly all actives have a fitted effect of over 40% in size)
Outline: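 Here the PGC/ERR cells serve as a cytotoxicity control: they are exposed to compounds for 17.5 hours at 37 C, and live-cell signal is quantified using CellTiter-Fluor fluorescence.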

[11] = biological target: Thyrotropin receptor (Homo sapiens) (UniProt P16473); assay: qHTS assay to identify small molecule agonists of the thyroid stimulating hormone receptor (TSHR) signaling pathway (AID 1224843; calls by dose curve; note: nearly all actives have a fitted effect of over 45% in size)
Chain of Thyrotropin receptor (Homo sapiens) (P16473 whole entry, looked up): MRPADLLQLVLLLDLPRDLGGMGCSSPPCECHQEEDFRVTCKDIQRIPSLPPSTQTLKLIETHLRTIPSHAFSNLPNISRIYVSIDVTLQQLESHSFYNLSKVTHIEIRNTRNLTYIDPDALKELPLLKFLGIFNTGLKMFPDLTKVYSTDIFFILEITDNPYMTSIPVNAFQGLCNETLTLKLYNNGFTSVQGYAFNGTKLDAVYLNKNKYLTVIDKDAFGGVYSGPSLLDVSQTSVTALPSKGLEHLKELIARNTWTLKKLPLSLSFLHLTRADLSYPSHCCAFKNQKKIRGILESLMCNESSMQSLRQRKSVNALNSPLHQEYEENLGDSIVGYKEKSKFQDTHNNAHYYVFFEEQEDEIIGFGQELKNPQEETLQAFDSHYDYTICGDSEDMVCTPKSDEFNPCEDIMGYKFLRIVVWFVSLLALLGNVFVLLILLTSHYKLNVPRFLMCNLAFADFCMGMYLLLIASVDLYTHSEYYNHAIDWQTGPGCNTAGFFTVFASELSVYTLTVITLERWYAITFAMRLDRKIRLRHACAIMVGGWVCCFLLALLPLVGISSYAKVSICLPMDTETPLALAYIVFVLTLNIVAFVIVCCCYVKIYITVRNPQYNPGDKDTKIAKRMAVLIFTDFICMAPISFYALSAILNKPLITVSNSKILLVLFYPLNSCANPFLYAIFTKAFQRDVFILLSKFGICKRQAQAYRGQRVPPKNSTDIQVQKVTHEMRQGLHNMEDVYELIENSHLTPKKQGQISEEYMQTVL
Outline: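 Cell line HEK293 with TSHR; density 800/well. Exposure 30 min RT. Readout HTRF cAMP (cAMP-d2/anti-cAMP-cryptate), 1 h RT before reading.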

[12] = qHTS assay to identify small molecule agonists of the hypoxia (HIF-1) signaling pathway - cell viability counter screen (AID 1224844; calls by dose curve; note: nearly all actives have a fitted effect of over 50% in size)
Outline: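 Multiplexed with the HRE beta-lactamase assay, this viability read used CellTiter-Glo luminescence (30 min, RT) on HRE-bla ME-180 cells treated 17 hrs with compounds in 0.5% dialyzed FBS medium.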

[13] = qHTS assay to identify small molecule agonists of H2AX (AID 1224845; active = well fitted activation curve with a large enough effect in the signal ratio in the repeat runs, not every such curve was filed as active; the % refers to the signal ratio)
Outline: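 Wild-type CHO-K1 cells plated overnight, then exposed 3 hr at 37C to compounds at 15 concentrations (0.76% DMSO). Lysed, then HTRF anti-pH2AX(S139)-cryptate/anti-H2AX-d2 detection after 24 hr at room temperature; emissions 665 and 620 nm.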

[14] = qHTS assay to identify small molecule agonists of the hypoxia (HIF-1) signaling pathway (AID 1224846; active = well fitted activation curve with a large enough effect in the signal ratio in the repeat runs, not every such curve was filed as active; the % refers to the signal ratio)
Outline: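 Hypoxia-pathway activation was scored as increased beta-lactamase from an HRE-controlled reporter in ME-180 cells; plated at 2,000 cells per well with 0.5% dialyzed FBS, they were exposed 17 hrs to compounds and then given CCF4-AM.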

[15] = qHTS assay to identify small molecule agonists of H2AX - cell viability counter screen (AID 1224847; calls by dose curve; note: top concentration of the series differs between compounds; nearly all actives have a fitted effect of over 30% in size)
Outline: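 Cells plated first: CHO-K1, 1000 per well in 10% FBS medium, incubated overnight at 37C. Then 15-point compound titration added (final DMSO 0.76%) for 3 hr. Finally CellTiter-Glo added and luminescence read.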

[16] = qHTS assay to identify small molecule antagonists of the retinoic acid receptor (RAR) signaling pathway (AID 1159552; note: nearly all actives have a fitted effect of over 50% in size)
Outline: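 Cells of the C3RL4 line were seeded, incubated overnight, then dosed with compounds in DMSO followed immediately by retinol (1 uM final). Six hours later luciferase detection reagent went in; signal was measured after 30 min at RT.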

[17] = qHTS assay to identify small molecule antagonists of the constitutive androstane receptor (CAR) signaling pathway - cell viability counter screen (AID 1224837); note: series mostly up to about 92 µM; nearly all actives have a fitted effect of over 45% in size
Outline: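 Using CellTiter-Fluor, viability is scored in HepG2 cells stably carrying hCAR and a 2.2kb CYP2B6 reporter after 23 hr compound exposure across 15 concentrations, with CITCO present at 50 nM.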

Measured: Potency

OCC1(CO)COCOC1
not listed: [16] | [17]
inactive: all other assays above

CN(C)CC/C=C1/c2ccccc2COc2ccc(CC(=O)O)cc21
not listed: [17]
inactive: all other assays above

CCOc1cccc(N)c1
not listed: [16]
inactive: all other assays above

C=CC/C=C/C
not listed: [8] | [9] | [10] | [16]
inactive: all other assays above

CCCSSCCC
not listed: [16]
inactive: all other assays above

C=CCCCCCCCCC(=O)OCCCC
not listed: [11] | [16] | [17]
inactive: all other assays above

CCCC(=O)Nc1ccc(OCC(O)CNC(C)C)c(C(C)=O)c1 (stereo not drawn)
not listed: [14] | [16] | [17]
inactive: all other assays above

C=CCOC(=O)CCCCCC
not listed: [12] | [15] | [17]
inactive: all other assays above
